SNCA expr inh: SNCA gene expression inhibition | HEK-293 SNCA-luciferase knock-in, luminescence, 24 h | Potency, µM (doses to about 57.2 µM), without a hit: at the highest dose activity change, negative = inhibition, usual class: inhibitors | actives 0.17% (n = 140,000) | AID 1671194;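 also: potency is read from the fitted curve at half-maximal effect; plate controls were DMSO cells for no effect and cell-free wells for full effect; nearly all actives have a fitted effect of over 45% in size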
KDM5B inhibitor: inhibitors of human KDM5B histone demethylase; Potency, µM (series often up to 57.7 µM), actives largely listed as inhibitors; actives 2.6% (n = 220,000); AID 1347165; KDM5B demethylase, FDH-coupled NADH fluorescence (FDH is formaldehyde dehydrogenase); Q9UGL1; also: potency is read from the fitted curve at half-maximal effect; 0% is about no effect; nearly all actives have a fitted effect of over 70% in size
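Inhibition is measured as reduced NADH fluorescence generation from FDH coupling to formaldehyde release. Truncated KDM5BΔAP at 200 nM final acts on H3K4me3 peptide (12.5 µM in substrate mix) in pH 7.5 HEPES buffer with Tween-20, 30 min, room temperature.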
IP6K1 inh: blocks human inositol hexakisphosphate kinase 1 | Q92551 | actives 0.81% (n = 140,000) | IP6K1 kinase, ADP-Glo luminescence, 2 h; hits give low values | activity change, % (series mostly up to about 58 µM); in the data active = activity change below about -25%; also: % is scaled to controls: 0 for no effect and ±100 for the full control effect
Target sequence (Q92551 whole entry, looked up): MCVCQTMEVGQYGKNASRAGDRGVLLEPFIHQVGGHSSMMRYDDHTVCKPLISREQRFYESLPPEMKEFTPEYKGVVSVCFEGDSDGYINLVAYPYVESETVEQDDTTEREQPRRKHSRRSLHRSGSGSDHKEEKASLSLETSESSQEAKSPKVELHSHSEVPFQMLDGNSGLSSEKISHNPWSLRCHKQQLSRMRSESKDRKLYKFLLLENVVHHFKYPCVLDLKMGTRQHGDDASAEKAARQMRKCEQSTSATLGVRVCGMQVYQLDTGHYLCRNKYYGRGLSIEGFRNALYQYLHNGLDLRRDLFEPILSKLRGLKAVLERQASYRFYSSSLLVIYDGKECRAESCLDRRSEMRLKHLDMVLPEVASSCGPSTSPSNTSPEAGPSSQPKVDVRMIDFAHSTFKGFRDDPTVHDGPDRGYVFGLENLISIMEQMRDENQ
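ADP-Glo luminescence measures ADP made by human IP6K1 during a 2 h RT reaction with ATP/IP6 (mix at 1.3 mM/130 uM); top library doses 57.5 and 19.1 uM final.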
HEK293 viab: counter-screen for SNCA expression inhibitors: cell viability. HEK-293-SNCA-luc viability, GF-AFC fluorescence, 24 h. Potency, µM (highest dose often 57.1 µM), without a hit: top-dose activity change, negative = cytotoxicity, actives largely listed as cytotoxic. actives 0.12% (n = 150,000). AID 1671193;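 also: potency is read from the fitted curve at half-maximal effect; 0% = DMSO-treated cells and -100% = medium-only wells without cells; nearly all actives have a fitted effect of over 30% in size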
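Cytotoxicity counterscreen: after 24 h compound treatment of genome-edited SNCA-luciferase HEK-293 cells, live-cell protease substrate GF-AFC read by fluorescence after 30 min; activity scaled between DMSO (0%) and medium-only (-100%), curves Hill-fitted.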
* hit, by the source's call; i = inactive; ? = inconclusive; . = no result shown; ! = repeats disagree; [ ] = another dose, or the depositor's remark. This is a sample that favours compounds with a hit; in the whole collection about 2.8% have one here. Unless noted, calls follow the shape of the dose curve; as a rule, active = well fitted curve in the direction sought with a large enough effect; inconclusive = small, poorly fitted or top-dose-only effect, or another doubt; inactive = no such curve, though single readings can be large; an effect the other way counts as inactive or inconclusive.

SMILES | SNCA expr inh | KDM5B inhibitor | IP6K1 inh | HEK293 viab
O=C(O)CNS(=O)(=O)c1ccc(Cl)cc1 | . | i | . | .
N#Cc1cccnc1N1CCC(NC(=O)c2ccc3cccc(F)c3n2)CC1 | 17.4% | 28.2µM* | 19.5 | 4.4%
COCc1ccc2c(c1)c(OC(C)(C)C(=O)N1CC(O)C1)nn2CCC(C)C | -17.5%[87.6 µM] | 35.5µM* | -17.1 | -2.4%[87.6 µM]
O=C(NCc1nnc2cc(-c3nc(C4CC4)no3)ccn12)c1ccccc1F | -20.6% | 8.91µM* | 11.4 | -5.6%
CC(=O)NCC(=O)N1Cc2ccccc2CC2(CCCCN2CC2CCNC2)C1 (stereo not drawn) | -10.2% | 2.82µM* | -8.8 | 0.8%
Cc1ccc(-c2ccc3nnc(CNC(=O)c4ccc(C)cc4C)n3n2)cc1 | 18.2% | 12.6µM* | -1.6 | -6.2%
CCOC(=O)c1[nH]c(C)c(C(=O)OCc2ccccc2)c1C | . | i | . | .
CCc1cc2c(N)c(C(=O)c3ccccc3)sc2nc1C | . | i | . | .
O=C(NC1CCCCC1)c1ccc2nnc(-c3ccoc3)n2c1 | 14.6%[87.6 µM] | . | -0.7 | 1.8%[87.6 µM]
O=C(Nc1ccc(F)cc1)c1ccc(Cn2ccn3nc4c(c3c2=O)CCCC4)cc1 | -1.6% | ? | 0.3 | 9.2%
CCOc1cc(C(=O)Nc2ccc(OC)cc2)nc2ccc(Cl)cc12 | . | i | . | .
COc1cccc(C(=O)NCCn2ccn3nc(-c4ccc(F)cc4)cc3c2=O)c1OC | -14.4% | i | -6.9 | ?
Cc1cc(O)c(C)c(C)c1O | -0.3%[25.6 µM] | i | 12.7 | -26.3%[23.9 µM]
Cc1cc(C)c(CNC(=O)c2cc(-c3cccnc3)cc3c2OCCN3C(C)C)c(=O)[nH]1 | 10.4%[87.6 µM] | ? | -24.5 | ?
CCCC(=O)N1Cc2ccccc2CC2(CCCN2CCC)C1 (stereo not drawn) | 51.9% | ? | -7.7 | -7.7%
CCn1ncc(NC(=O)Cn2ncc3cc(-c4ccc(C(=O)N(C)C)cc4)ccc32)n1 | 23.0% | ? | -4.6 | -16.2%
Cn1c(CNC(=O)C2(C)CCCCC(=O)N2)nc2ccccc21 (stereo not drawn) | 0.1% | i | 6.9 | -10.3%
O=c1c2nc(Nc3cccc(F)c3)ccc2ncn1Cc1ccccc1 | 11.3%[87.6 µM] | ? | 5.5 | ?
c1ccc(Nc2cnc3ccc(N4CCOCC4)nn23)cc1 | -9.5%[87.6 µM] | i | 11.7 | 12.2%[87.6 µM]
CCNc1ncc(C(=O)NC2CC(c3nnc(CO)n3CC)C2)cn1 (stereo not drawn) | -0.8% | 25.1µM* | 8.6 | 3.9%
COc1ccc(-c2ccc3nnc(CNC(=O)c4ccco4)n3n2)cc1 | 8.6% | 31.6µM* | 5.6 | 8.7%
Cc1noc(C)c1-c1cnc(Nc2ccccc2)c2c1CCO2 | 47.2%[87.6 µM] | 35.5µM* | -7.1 | 9.6%[87.6 µM]
COc1ccc(-c2cc3c(=O)n(CCNC(=O)c4cc(OC)cc(OC)c4)ccn3n2)cc1 | -10.0% | i | -5.1 | -3.1%
N#Cc1cccc(CN2C[C@@H](CO)[C@H](c3ccccn3)C2)c1 | 32.7% | 12.6µM* | 5.8 | 3.3%
CCCc1noc(-c2ccn3c(CNC(=O)Cc4cccc(F)c4)nnc3c2)n1 | -0.2% | 7.08µM* | 11.3 | 11.0%
SMILES | SNCA expr inh | KDM5B inhibitor | IP6K1 inh | HEK293 viab
CCOCC1(C)COc2ccc(C(=O)Nc3cccc(OC)c3)cc2N1 (stereo not drawn) | 13.9%[87.6 µM] | 31.6µM* | -1.9 | -11.8%[87.6 µM]
CCOc1ccc(NC(=O)C2CC(=O)N(c3n[nH]c4cccc(F)c34)C2)cc1 (stereo not drawn) | 9.7% | 22.4µM* | -1.8 | 0.6%
O[C@@H]1C[C@@H](c2nnc3n2CCN(Cc2cccc4[nH]ccc24)C3)N(Cc2ccccc2)C1 | 18.8% | 25.1µM* | 14.2 | -7.4%[12.5 µM]
CNC(=O)c1cc(-c2ccc(O)c(F)c2)cc2c1OCCN2Cc1cccnc1 | 85.7%[87.6 µM] | 28.2µM* | -7.1 | -13.3%[87.6 µM]
CCCCc1ncc(-c2c(-c3ccccc3)ncn2CCC2CCCN2C)[nH]1 (stereo not drawn) | -29.9% | 10µM* | 1.5 | ?
O=C(c1ccc(-c2ccc(N3CCSCC3)nc2)cc1)N1CCCCC1 | 13.9% | 28.2µM* | 20.2 | -17.9%
CN(C)C[C@@H]1CN(c2ncccn2)C[C@H]1NC(=O)c1cccn1C | 33.4% | 28.2µM* | 13.7 | -13.4%
FC(F)(F)c1ccc(N2C3CCC2CN(Cc2ccc(-c4cccs4)cc2)C3)cc1 | ? | 28.2µM* | -4.6 | 6.8%
Cc1ccc(NC(=O)C2CC(=O)N(c3n[nH]c4cccc(F)c34)C2)c(C)c1 (stereo not drawn) | -2.4% | 22.4µM* | -10.8 | 9.6%
Cc1ncsc1CN1CCCCC1c1nc(CCOc2ccc(F)cc2)no1 (stereo not drawn) | ? | ? | 13.1 | 4.1%
O=C(Nc1ccc(F)c(F)c1)c1ccc(Cn2ccn3nc4c(c3c2=O)CCCC4)cc1 | -10.2% | 25.1µM* | -1.1 | -22.5%
COc1cc2c(cc1OC)C(C[C@H]1CN(C(=O)C(=O)O)CC[C@H]1CC(=O)O)=NCC2 | 11.1%[87.6 µM] | i | 0.2 | 22.4%[87.6 µM]
CCN1CC(C(=O)N2CCN(Cc3cc(OC)ccc3OC)CC2)CC1=O (stereo not drawn) | 1.4% | i | -8.3 | -7.1%
O=C(CCNS(=O)(=O)c1ccc2c(c1)CCN2C(=O)C1CC1)Nc1ccc(F)c(Cl)c1 | . | i | . | .
CN1CC2(CCCN(Cc3cc4ccccc4n(C)c3=O)C2)OC1=O (stereo not drawn) | -23.2% | 22.4µM* | 4.8 | -2.9%
O=C(O)CN1C(=O)S/C(=C\c2cn(CC(=O)N3CCOCC3)c3ccccc23)C1=O | . | i | . | .
COc1ccc(C(=O)N2CCC(C(NC(=O)c3ccccc3C)C(=O)NC(C)C(C)C)CC2)cc1 (stereo not drawn) | -22.3% | i | 9.9 | 20µM*
Cc1noc2c(-c3cccnc3NCc3cccnc3)cc(-c3ccccc3)nc12 | -9.7%[87.6 µM] | ? | -14.5 | -2.7%[87.6 µM]
COc1ccc(F)cc1-c1ccc(CN2CCC(NC(=O)c3ccc(C(F)(F)F)cc3)C2)cc1 (stereo not drawn) | . | . | -5.3 | .
CC(=O)c1ccc(NC(=O)COC(=O)c2csc(NCc3ccccc3)n2)cc1 | . | i | . | .
COc1ccc(CNC(=O)Cn2cccc2-c2nc(-c3ccc4c(c3)OCO4)no2)cc1OC | 0.0% | i | 17.3 | 1.1%
Cc1cc(C(=O)N2CCCC3(C2)Nc2cccnc2NC3=NCc2ccccc2)nn1C (stereo not drawn) | 16.1% | ? | 0.0 | -0.4%
Cn1ncc2c(C(=O)NC3CC3)cc(-c3ccc(F)cc3)nc21 | 7.1% | 112µM* | -7.8 | -12.1%
O=C(NCc1nnc2ccc(-c3ccccc3)nn12)c1cc(Cl)ccc1F | -0.9% | 25.1µM* | 0.7 | -13.3%
COc1ccccc1-n1cc(-c2nc(C3CCOC3)no2)cn1 (stereo not drawn) | 25.5% | 28.2µM* | 28.0 | -9.6%
COc1cc(C(=O)Nc2cc(Cl)ccc2O)ccc1OC(C)=O | . | i | . | .
CCNC(=O)OC1CCN(C(=O)c2ccc(OC)c(OC)c2)CC(=O)N(C)c2ccccc21 (stereo not drawn) | . | . | 4.4 | .
Cc1noc(C)c1-c1cc2cc(CO)oc2c(-c2ccc([S+](C)(=O)[O-])cc2)n1 | 11.2%[87.6 µM] | 35.5µM* | 6.0 | -1.3%[87.6 µM]
O=C(c1ccc(F)cc1)N1CCN(c2nnc3ccccn23)CC1 | -2.6% | 28.2µM* | 43.6 | 6.8%
